Measurements reported in PubChem BioAssay (Tox21).
Results filed as inconclusive are left out. Activity calls are given as the source filed them. Unless noted, calls come from the whole dose curve; as a rule, active = well fitted curve in the direction sought with a large enough effect in the repeat runs; inconclusive = weak or mixed curves; inactive = no such curve, though single readings can be large; an effect the other way counts as inactive or inconclusive.

Experiments:
[1] = qHTS assay to identify aromatase inhibitors - cell viability counter screen (AID 743084);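 note: cells stimulated with testosterone during compound exposure; nearly all actives have a fitted effect of over 55% in size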; note: potency is the fitted concentration of half-maximal effect
[2] = target: Aryl hydrocarbon receptor (Homo sapiens) (UniProt P35869); experiment: qHTS assay to identify small molecule that activate the aryl hydrocarbon receptor (AhR) signaling pathway (AID 743085);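 note: HG2L7.5c1 human HepG2 liver cells with stably integrated DRE-driven firefly reporter; series mostly up to about 70 µM; nearly all actives have a fitted effect of over 15% in size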
Sequence of Aryl hydrocarbon receptor (Homo sapiens) (P35869 whole entry, looked up): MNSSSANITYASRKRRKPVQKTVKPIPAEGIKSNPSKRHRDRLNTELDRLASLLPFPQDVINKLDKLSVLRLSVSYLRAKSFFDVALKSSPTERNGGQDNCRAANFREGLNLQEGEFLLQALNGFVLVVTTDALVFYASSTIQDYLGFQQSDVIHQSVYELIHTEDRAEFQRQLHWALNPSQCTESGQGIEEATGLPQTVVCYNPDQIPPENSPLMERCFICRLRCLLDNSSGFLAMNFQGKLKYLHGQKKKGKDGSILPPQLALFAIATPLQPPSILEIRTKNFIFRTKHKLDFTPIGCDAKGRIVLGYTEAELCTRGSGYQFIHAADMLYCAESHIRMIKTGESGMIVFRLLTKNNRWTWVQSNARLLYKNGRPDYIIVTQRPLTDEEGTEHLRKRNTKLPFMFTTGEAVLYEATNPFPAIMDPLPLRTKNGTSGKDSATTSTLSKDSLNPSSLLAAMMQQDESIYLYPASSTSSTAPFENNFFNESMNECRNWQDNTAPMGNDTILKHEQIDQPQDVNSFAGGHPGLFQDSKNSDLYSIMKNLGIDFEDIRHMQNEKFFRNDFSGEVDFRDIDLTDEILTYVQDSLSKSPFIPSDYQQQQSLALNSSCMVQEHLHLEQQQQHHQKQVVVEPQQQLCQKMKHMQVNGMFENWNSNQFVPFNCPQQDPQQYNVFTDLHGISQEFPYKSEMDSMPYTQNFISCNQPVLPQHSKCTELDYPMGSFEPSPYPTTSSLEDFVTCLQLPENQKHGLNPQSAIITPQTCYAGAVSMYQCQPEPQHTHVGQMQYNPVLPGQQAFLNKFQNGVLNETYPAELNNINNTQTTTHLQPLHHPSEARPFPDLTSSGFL
Summary of the method: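 Measured in HG2L7.5c1 cells: CellTiter-Fluor signal (30 min incubation, 37C) for viability, then luciferase luminescence (30 min, room temperature). Compound contact time was 24 h at 37C, following a 5 h pre-incubation.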

[3] = qHTS assay to identify small molecule phospholipidosis (PLD) inducers (AID 1259344; active = well fitted curve in the direction sought with a large enough effect; an effect the other way counts as inactive or inconclusive)
Summary of the method: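 Phospholipid accumulation was scored by imaging: fixed, Hoechst-counterstained HepG2 cells stained with LipidTOX Red after 24 h compound exposure at 37 C. Read-outs were pit count and pit intensity per well or per cell, with amiodarone and DMSO controls.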

[4] = target: Nuclear receptor subfamily 1 group I member 2 (Rattus norvegicus) (UniProt Q9R1A7); experiment: Rat pregnane X receptor (rPXR) activation by small molecules, qHTS assay (AID 1346983); conditions: rPXR luciferase reporter cells, One-Glo luminescence, 24 h; max activation: active compounds read high; note: nearly all actives have a fitted effect of over 20% in size
Sequence of Nuclear receptor subfamily 1 group I member 2 (Rattus norvegicus) (Q9R1A7 whole entry, looked up): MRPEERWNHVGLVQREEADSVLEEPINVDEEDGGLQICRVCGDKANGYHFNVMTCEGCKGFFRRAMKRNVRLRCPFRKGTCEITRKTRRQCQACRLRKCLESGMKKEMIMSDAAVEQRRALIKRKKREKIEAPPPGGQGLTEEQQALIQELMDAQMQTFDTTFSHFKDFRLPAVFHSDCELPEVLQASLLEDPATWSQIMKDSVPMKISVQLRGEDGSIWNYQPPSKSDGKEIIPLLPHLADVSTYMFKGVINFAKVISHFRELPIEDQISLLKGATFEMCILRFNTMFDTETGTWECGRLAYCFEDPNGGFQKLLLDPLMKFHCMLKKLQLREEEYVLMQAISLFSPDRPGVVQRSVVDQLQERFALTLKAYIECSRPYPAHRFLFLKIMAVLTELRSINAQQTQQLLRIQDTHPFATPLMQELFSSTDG
Summary of the method: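 Luminescent readout (One-Glo luciferase, 30 min room temperature) followed 24 hr compound treatment at 37 C of rPXR cells plated 2,000 per well and preincubated 5hr; qHTS format with compounds delivered in DMSO.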

[5] = target: Nuclear receptor subfamily 1 group I member 2 (Homo sapiens) (UniProt O75469); experiment: CYP3A4 induction through human pregnane X receptor (PXR) by small molecules, qHTS assay (AID 1346984); note: nearly all actives have a fitted effect of over 40% in size
Summary of the method: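 After 24 h at 37C with compound, DPX-2 cells (HepG2, co-transfected PXR response element and CYP3A4 promoter-luciferase) got 3uM final P450-Glo Luciferin-IPA for 3 h; One-Glo luminescence followed.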

[6] = target: Nuclear receptor subfamily 1 group I member 2 (Homo sapiens) (UniProt O75469); experiment: Human pregnane X receptor (PXR) activation by small molecules, qHTS assay (AID 1346985); note: nearly all actives have a fitted effect of over 40% in size
Summary of the method: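 DPX-2 cells (HepG2 co-transfected with a PXR response element and a CYP3A4-promoter luciferase construct) were seeded at 2,000 per well, rested 5 hr at 37C, then exposed to DMSO-dissolved compounds for 24 hr. Activation was read as luciferase luminescence.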

[7] = qHTS assay to identify small molecule that activate the aryl hydrocarbon receptor (AhR) signaling pathway - cell viability counter screen (AID 743086);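 note: HepG2 liver cells carrying the AhR DRE luciferase reporter; series mostly up to about 70 µM; nearly all actives have a fitted effect of over 45% in size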
Summary of the method: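 Cytotoxicity counter screen: CellTiter-Fluor signal (30 min, 37 C) in 4000 HepG2 cells/well carrying the DRE-luciferase reporter, following 24 h compound exposure at 37 C.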

[8] = target: Peroxisome proliferator-activated receptor gamma (Homo sapiens) (UniProt P37231); experiment: qHTS assay to identify small molecule agonists of the peroxisome proliferator-activated receptor gamma (PPARg) signaling pathway (AID 743094; active = well fitted activation curve with a large enough effect in the signal ratio in the repeat runs, not every such curve was filed as active; the % refers to the signal ratio)
Sequence of Peroxisome proliferator-activated receptor gamma (Homo sapiens) (P37231 whole entry, looked up): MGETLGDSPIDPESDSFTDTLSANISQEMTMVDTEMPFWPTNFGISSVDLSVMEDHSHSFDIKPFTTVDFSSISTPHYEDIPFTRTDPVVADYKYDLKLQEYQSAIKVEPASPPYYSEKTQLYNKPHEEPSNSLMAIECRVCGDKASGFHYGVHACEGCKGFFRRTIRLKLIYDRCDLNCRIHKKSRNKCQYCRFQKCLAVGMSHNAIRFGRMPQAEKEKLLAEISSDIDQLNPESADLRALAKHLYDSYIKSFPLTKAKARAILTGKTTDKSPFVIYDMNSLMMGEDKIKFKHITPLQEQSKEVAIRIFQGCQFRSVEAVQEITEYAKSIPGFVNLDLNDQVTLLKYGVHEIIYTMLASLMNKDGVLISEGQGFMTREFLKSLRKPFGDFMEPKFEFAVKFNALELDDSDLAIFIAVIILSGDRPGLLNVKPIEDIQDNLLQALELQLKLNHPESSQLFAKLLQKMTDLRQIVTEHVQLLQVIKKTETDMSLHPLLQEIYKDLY
Summary of the method: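 Fluorescence-based beta-lactamase readout in HEK293H PPARg UAS-bla cells after 17 h compound exposure (37C) and 1 h B/G FRET substrate incubation at room temperature.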
% is set by controls: 0 for no effect and ±100 for the full control effect.

COc1ccc(-c2noc(CC(=O)O)c2-c2ccc(OC)cc2)cc1
inactive: Potency [1] | Potency [2] | Potency [3] | max activation [4] -3.32% | Potency [5] | Potency [6]

CC[C@H](C)[C@H]1O[C@]2(CC[C@@H]1C)C[C@@H]1C[C@@H](C/C=C(\C)[C@@H](O[C@H]3C[C@H](OC)[C@@H](O[C@H]4C[C@H](OC)[C@@H](O)[C@H](C)O4)[C@H](C)O3)[C@@H](C)/C=C/C=C3\CO[C@@H]4[C@H](O)C(C)=C[C@@H](C(=O)O1)[C@]34O)O2
inactive: Potency [1] | Potency [2] | Potency [7] | Potency [3] | max activation [4] -15.7% | Potency [5] | Potency [6]

O=C(CO)[C@@H](O)[C@H](O)[C@@H](O)C(=O)O
inactive: Potency [1] | Potency [2] | Potency [7] | Potency [3] | max activation [4] -2.1% | Potency [5] | Potency [6]

CCOC(=O)c1cc(-c2ccccc2)nc2ccc(C)cc12
inactive: Potency [1] | Potency [2] | Potency [3] | max activation [4] -2.37% | Potency [5] | Potency [6]

C=C(NC(=O)C(=C)NC(=O)c1csc(C2=N[C@@H]3c4csc(n4)[C@H]4NC(=O)c5csc(n5)[C@H]([C@](C)(O)[C@@H](C)O)NC(=O)[C@H]5CSC(=N5)C(=CC)NC(=O)C([C@@H](C)O)NC(=O)c5csc(n5)[C@]3(CC2)NC(=O)[C@H](C)NC(=O)C(=C)NC(=O)[C@H](C)NC(=O)C([C@@H](C)CC)NC2C=Cc3c([C@H](C)O)cc(nc3C2O)C(=O)O[C@@H]4C)n1)C(N)=O (some centres not stated)
active: Potency [1] 11.4 µM
inactive: Potency [2] | Potency [7] | Potency [3] | max activation [4] -3.21% | Potency [5] | Potency [6]

OCC(O)CO
inactive: Potency [3] | max activation [4] -5.18%

CC(C)C[C@H](NC(=O)[C@@H](Cc1c[nH]c2ccccc12)NC(=O)[C@H](Cc1ccc(O)cc1)NC(=O)[C@H](CO)NC(=O)[C@H](Cc1c[nH]c2ccccc12)NC(=O)[C@H](Cc1cnc[nH]1)NC(=O)[C@@H]1CCC(=O)N1)C(=O)N[C@@H](CCCN=C(N)N)C(=O)N1CCC[C@@H]1C(=O)NCC(N)=O
inactive: Potency [1] | Potency [2] | Potency [7] | Potency [3] | max activation [4] -2.6% | Potency [5] | Potency [6]

S=C=Nc1ccc(N=C=S)cc1
inactive: Potency [1] | Potency [2] | Potency [7] | Potency [3] | max activation [4] -1.24% | Potency [5] | Potency [6]

O=C1N=C2SCCN2C(=O)C1Cc1ccc(Cl)cc1 (configuration not stated)
inactive: Potency [3] | max activation [4] -2.07% | Potency [5] | Potency [6]

CCCCC/C=C\C/C=C\C/C=C\CCCCC(=O)O
inactive: Potency [1] | Potency [2] | Potency [7] | Potency [3] | max activation [4] -0.879% | Potency [5] | Potency [6]

Oc1cc(O)cc(O)c1
inactive: Potency [1] | Potency [2] | Potency [7] | Potency [3] | max activation [4] -1.47% | Potency [5] | Potency [6]

O=C(O)c1nc(=O)[nH]c(=O)[nH]1
inactive: Potency [1] | Potency [2] | Potency [7] | Potency [3] | max activation [4] -2.15% | Potency [5] | Potency [6]

OC[C@H]1OC([S-])[C@H](O)[C@@H](O)[C@@H]1O.[Au+] (some centres not stated)
inactive: Potency [1] | Potency [2] | Potency [7] | Potency [3] | max activation [4] -6.36% | Potency [5] | Potency [6]

FC(F)(F)C(F)(F)C(F)(F)C(F)(F)C(F)(F)C(F)(F)F
inactive: Potency [1] | Potency [2] | Potency [7] | Potency [8] | Potency [3] | max activation [4] -1.09% | Potency [5] | Potency [6]

CNCC(O)c1ccc(OC(=O)C(C)(C)C)c(OC(=O)C(C)(C)C)c1 (configuration not stated)
inactive: Potency [1] | Potency [2] | Potency [7] | Potency [8] | Potency [3] | max activation [4] 0.121% | Potency [5] | Potency [6]

OC1OC[C@@H](O)[C@H](O)[C@@H]1O (some centres not stated)
inactive: Potency [1] | Potency [2] | Potency [7] | Potency [8] | Potency [3] | max activation [4] 0.988% | Potency [5] | Potency [6]

CC1(O)CCC(C(C)(C)O)CC1 (configuration not stated)
inactive: Potency [1] | Potency [2] | Potency [7] | Potency [8] | Potency [3] | max activation [4] -1.3% | Potency [5] | Potency [6]

[O]=[Bi][O][Bi]=[O]
inactive: Potency [1] | Potency [2] | Potency [7] | Potency [3] | max activation [4] -2.85% | Potency [5] | Potency [6]

COc1c(O[C@@H]2O[C@H](CO)[C@@H](O)[C@H](O)[C@H]2O)cc2c(c1OC)-c1ccc(SC)c(=O)cc1[C@@H](NC(C)=O)CC2
inactive: Potency [1] | Potency [2] | Potency [7] | Potency [8] | Potency [3] | max activation [4] -2.99% | Potency [5] | Potency [6]

O=C(O)CCC/C=C\C[C@@H]1[C@@H](/C=C/[C@@H](O)COc2cccc(Cl)c2)[C@H](O)C[C@@H]1O
inactive: Potency [1] | Potency [2] | Potency [7] | Potency [8] | Potency [3] | max activation [4] -0.0632% | Potency [5] | Potency [6]

NC(=O)OCC(O)COc1ccc(Cl)cc1 (configuration not stated)
inactive: Potency [1] | Potency [2] | Potency [7] | Potency [8] | Potency [3] | max activation [4] 0.928% | Potency [5] | Potency [6]

C=CCCCCCCCCC(=O)OC
inactive: Potency [1] | Potency [2] | Potency [7] | Potency [8] | Potency [3] | max activation [4] -1.33% | Potency [5] | Potency [6]
